According to PubChem BioAssay:
Activity calls are given as the source filed them. Unless noted, how the calls were made is not given here.

Key:
[1] = test system: Wnt5a (protein binding on small-molecule microarray); experiment: small molecules binding Wnt5a protein – biophysical, small-molecule microarray, 635/667 nm fluorescence, primary screen (AID 1142); conditions: 635 nm fluorescence, higher = more signal;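 further: fluorescence read at 667 nm with signal to noise per printed feature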
[2] = ATP-based viability of Huh7 replicon cells – cell-based, CellTiter-Glo luminescence, basal, 48 h, cytotoxicity control for HCV replication inhibitor project, primary screen (AID 1143); conditions: higher = more signal, called active from +8 up or from −8 down;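 further: Huh7 hepatoma cells carrying a hepatitis C replication reporter with no stimulus; test concentration not given here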
[3] = Pseudomonas biofilm growth suppression – PAO1 strain, BacTiter-Glo luminescence, LB-PBS, primary screen (AID 1144); conditions: P. aeruginosa PAO1 biofilm, 12 h, higher = more signal
[4] = basal CRE-LacZ reporter activity in PC12 – cell-based, unstimulated, primary screen (AID 1145); conditions: no forskolin, luminescence, 4.5 h, higher = more signal, called active from +8 up or from −8 down
[5] = forskolin-driven CRE-LacZ activity in PC12 – cell-based, CRE-LacZ reporter, forskolin-stimulated, primary screen (AID 1146); conditions: luminescence, 4.5 h, higher = more signal, called active from +8 up or from −8 down;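 further: PC12 cells with 6xCRE LacZ reporter stimulated by forskolin 10 µM; beta-galactosidase reporter signal reflecting CREB driven transcription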
[6] = biological target: Streptavidin (Streptomyces avidinii) (UniProt P22629); experiment: compounds binding control protein streptavidin – biophysical, small-molecule microarray, 635/667 nm fluorescence, artefact control for SMM compound annotation, primary screen (AID 1147); conditions: higher = more signal;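 further: signal reflects streptavidin binding to arrayed compounds as a control protein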
Sequence of Streptavidin (Streptomyces avidinii) (P22629 whole entry, looked up): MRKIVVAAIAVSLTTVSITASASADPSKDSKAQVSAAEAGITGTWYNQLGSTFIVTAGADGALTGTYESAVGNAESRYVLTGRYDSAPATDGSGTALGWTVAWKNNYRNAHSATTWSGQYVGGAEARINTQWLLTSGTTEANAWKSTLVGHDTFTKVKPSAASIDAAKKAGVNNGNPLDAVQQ

[7] = probe aInhba binding on compound microarray – biochemical, small-molecule microarray, 635/667 nm fluorescence, primary screen (AID 1148); conditions: higher = more signal;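 further: score merges 667nm spot fluorescence with signal-to-noise for antibody binding to printed compounds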
[8] = biological target: Torsin-1A (Homo sapiens) (UniProt O14656); experiment: TOR1A wild-type binding on microarray – cell lysate, small-molecule microarray, lysate, 635/667 nm, primary screen (AID 1149); conditions: COS7 hTOR1A-WT lysate, 635 nm fluorescence, higher = more signal
Sequence of Torsin-1A (Homo sapiens) (O14656 whole entry, looked up): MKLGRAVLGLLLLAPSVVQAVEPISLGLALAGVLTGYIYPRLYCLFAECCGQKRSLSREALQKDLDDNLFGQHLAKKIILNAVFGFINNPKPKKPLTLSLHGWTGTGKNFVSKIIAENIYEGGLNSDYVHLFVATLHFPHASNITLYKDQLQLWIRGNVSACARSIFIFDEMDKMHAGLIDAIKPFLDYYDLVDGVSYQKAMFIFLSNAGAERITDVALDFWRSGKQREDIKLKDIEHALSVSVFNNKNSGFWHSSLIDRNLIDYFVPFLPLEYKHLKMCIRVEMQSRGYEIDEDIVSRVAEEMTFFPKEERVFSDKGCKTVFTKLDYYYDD

[9] = biological target: Torsin-1A (Homo sapiens) (UniProt O14656); experiment: torsin A mutant lysate binding on microarrays – cell lysate, small-molecule microarray, COS7 lysate, 635/667 nm fluorescence, primary screen (AID 1150); conditions: COS7 hTOR1A mutant lysate, 635 nm fluorescence, higher = more signal;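 further: score pools 667 nm emission and signal to noise measuring lysate protein binding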
[10] = test system: Sonic hedgehog protein (Shh); experiment: Sonic hedgehog microarray binding compounds – biochemical, small-molecule microarray, 635/667 nm fluorescence, primary screen (AID 1151); conditions: 635 nm fluorescence, higher = more signal;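 further: Shh protein binding to compounds spotted on small-molecule microarray slides; score combines spot fluorescence intensity with signal-to-noise across triplicate slides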
[11] = optical density shifts of acrAB sulA E. coli – strain DRC41, OD650, 48 h, E. coli filamentation inducer project, primary screen (AID 1152); conditions: higher = more signal, called active from +8 up or from −8 down;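 further: E. coli MC1000 strain DRC41 lacking acrAB efflux pump and sulA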
[12] = probe aLefty1 binding on compound microarray – biochemical, small-molecule microarray, 635/667 nm fluorescence, primary screen (AID 1153); conditions: higher = more signal;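 further: score merges spot fluorescence with signal-to-noise ratio from the scanned slide images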
[13] = plasmodial surface anion channel blockers, osmotic lysis – cell-based, P. falciparum Indochina, OD700, 1 h, primary screen (AID 1154); conditions: P. falciparum Indochina infected RBC osmotic lysis, higher = more signal, called active from +8 up or from −8 down
[14] = plasmodial surface anion channel blockers, osmotic lysis – cell-based, P. falciparum Indochina, OD700, 2 h, primary screen (AID 1155);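 further: lysis reports solute entry through the parasite surface anion channel PSAC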; conditions: P. falciparum Indochina infected erythrocytes, higher = more signal, called active from +8 up or from −8 down
[15] = changes in parasitized red cell lysis, either direction – P. falciparum Indochina, OD700, 3 h, PSAC antagonist project, primary screen (AID 1156); conditions: P. falciparum-infected erythrocytes, osmotic lysis, higher = more signal, called active from +8 up or from −8 down
[16] = plasmodial surface anion channel blockers, osmotic lysis – cell-based, P. falciparum Indochina, OD700, 18 h, primary screen (AID 1157); conditions: P. falciparum Indochina infected erythrocytes, osmotic lysis OD700, 18 h; higher = more signal, called active from +8 up or from −8 down
[17] = S6 kinase pathway phospho-S6 level changes – cell-based, A549, cytoblot, luminescence, serum-stimulated, primary screen (AID 1158); conditions: 5 h, higher = more signal;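 further: serum-stimulated A549 lung adenocarcinoma cells; signal is phosphorylated S6 detected by cytoblot immunostaining with HRP secondary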
[18] = biological target: NADPH oxidase 2 (Homo sapiens) (UniProt P04839); experiment: compounds shifting NOX2 Amplex Red fluorescence – cell-based, HEK293-NOX2, PMA-stimulated, NOX inhibitor project, primary screen (AID 1159); conditions: 45 min, higher = more signal, called active from +8 up or from −8 down; further: test concentration not given here
Sequence of NADPH oxidase 2 (Homo sapiens) (P04839 whole entry, looked up): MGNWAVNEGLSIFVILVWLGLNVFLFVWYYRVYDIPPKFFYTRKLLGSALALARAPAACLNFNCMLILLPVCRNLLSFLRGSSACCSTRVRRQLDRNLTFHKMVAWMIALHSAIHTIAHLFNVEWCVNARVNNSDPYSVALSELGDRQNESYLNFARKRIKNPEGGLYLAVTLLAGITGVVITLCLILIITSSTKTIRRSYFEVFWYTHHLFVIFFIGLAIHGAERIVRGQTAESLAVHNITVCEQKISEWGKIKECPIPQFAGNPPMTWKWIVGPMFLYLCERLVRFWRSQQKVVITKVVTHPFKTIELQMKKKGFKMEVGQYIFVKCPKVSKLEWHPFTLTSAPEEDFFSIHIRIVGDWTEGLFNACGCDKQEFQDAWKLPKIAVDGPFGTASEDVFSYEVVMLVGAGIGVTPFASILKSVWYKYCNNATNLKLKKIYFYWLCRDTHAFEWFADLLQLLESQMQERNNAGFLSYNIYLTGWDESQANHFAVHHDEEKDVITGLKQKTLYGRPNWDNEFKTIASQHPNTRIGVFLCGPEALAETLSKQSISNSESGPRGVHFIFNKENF

[19] = biological target: NADPH oxidase 4 (Homo sapiens) (UniProt Q9NPH5); experiment: compounds shifting NOX4 Amplex Red fluorescence – cell-based, HEK293-NOX4, tetracycline-induced, NOX inhibitor project, primary screen (AID 1160); conditions: HEK293-NOX4, Amplex Red H2O2 fluorescence, 45 min; higher = more signal, called active from +8 up or from −8 down
Sequence of NADPH oxidase 4 (Homo sapiens) (Q9NPH5 whole entry, looked up): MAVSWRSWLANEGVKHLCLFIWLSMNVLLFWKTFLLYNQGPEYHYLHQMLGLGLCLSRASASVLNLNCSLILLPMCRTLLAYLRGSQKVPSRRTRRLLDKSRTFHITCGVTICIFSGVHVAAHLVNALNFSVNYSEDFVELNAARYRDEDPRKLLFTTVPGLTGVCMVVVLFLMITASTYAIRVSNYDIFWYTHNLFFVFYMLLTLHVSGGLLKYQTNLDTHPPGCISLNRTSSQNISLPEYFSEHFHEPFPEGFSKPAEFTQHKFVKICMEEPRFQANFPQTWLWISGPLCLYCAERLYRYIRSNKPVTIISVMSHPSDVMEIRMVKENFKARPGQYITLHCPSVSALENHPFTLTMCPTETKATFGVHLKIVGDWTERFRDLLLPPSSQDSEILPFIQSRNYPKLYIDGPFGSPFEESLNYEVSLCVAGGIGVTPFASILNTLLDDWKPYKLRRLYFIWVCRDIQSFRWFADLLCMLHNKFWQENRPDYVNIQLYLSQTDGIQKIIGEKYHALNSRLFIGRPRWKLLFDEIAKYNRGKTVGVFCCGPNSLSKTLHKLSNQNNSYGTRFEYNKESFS

[20] = biological target: NADPH oxidase 5 (Homo sapiens) (UniProt Q96PH1); experiment: compounds shifting NOX5 Amplex Red fluorescence – cell-based, HEK293-NOX5, NOX inhibitor project, primary screen (AID 1161); conditions: HEK293-NOX5, ionomycin, 45 min, higher = more signal
Sequence of NADPH oxidase 5 (Homo sapiens) (Q96PH1 whole entry, looked up): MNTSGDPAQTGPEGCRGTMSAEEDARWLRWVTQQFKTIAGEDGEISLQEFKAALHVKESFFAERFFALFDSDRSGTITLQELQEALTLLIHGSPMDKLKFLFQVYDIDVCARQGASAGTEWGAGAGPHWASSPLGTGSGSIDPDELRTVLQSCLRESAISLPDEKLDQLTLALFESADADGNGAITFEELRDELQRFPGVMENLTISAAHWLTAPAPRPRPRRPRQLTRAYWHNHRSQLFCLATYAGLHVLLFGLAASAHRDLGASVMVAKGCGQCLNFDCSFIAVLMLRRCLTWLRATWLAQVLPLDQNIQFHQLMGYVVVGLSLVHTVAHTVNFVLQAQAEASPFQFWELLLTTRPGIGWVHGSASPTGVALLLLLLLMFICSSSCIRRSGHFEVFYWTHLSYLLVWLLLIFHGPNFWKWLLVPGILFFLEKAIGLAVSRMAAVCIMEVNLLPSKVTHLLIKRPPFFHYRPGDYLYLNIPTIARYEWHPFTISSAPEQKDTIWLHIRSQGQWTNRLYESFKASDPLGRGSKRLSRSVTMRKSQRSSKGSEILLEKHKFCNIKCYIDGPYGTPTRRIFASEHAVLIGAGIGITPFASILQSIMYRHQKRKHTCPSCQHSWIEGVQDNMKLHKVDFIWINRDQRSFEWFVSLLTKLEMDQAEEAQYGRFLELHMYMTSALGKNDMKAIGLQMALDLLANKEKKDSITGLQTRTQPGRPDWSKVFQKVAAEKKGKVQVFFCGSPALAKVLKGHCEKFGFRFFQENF

SMILES | composite z-score [1] | z-score [2] | z-score [3] | z-score [4] | z-score [5] | composite z-score [6] | composite z-score [7] | composite z-score [8] | composite z-score [9] | composite z-score [10] | z-score [11] | composite z-score [12] | z-score [13] | z-score [14] | z-score [15] | z-score [16] | z-score [17] | z-score [18] | z-score [19] | z-score [20]
COCCCNC(=O)[C@@H]1c2ccccc2C(=O)N(Cc2cc(C(F)(F)F)cc(C(F)(F)F)c2)[C@H]1c1ccc(CO)cc1 | 0.128 | -0.334 (inactive) | 0.608 (inactive) | 0.288 (inactive) | -0.613 (inactive) | -0.587 | 0.502 | 0.47 | 0.7 | 0.395 | 0.144 (inactive) | 1.24 | 1.58 (inactive) | -0.0915 (inactive) | 0.532 (inactive) | 0.254 (inactive) | -0.348 | 0.175 (inactive) | 0.414 (inactive) | 1.54
COCCOC(=O)N1C(=O)[C@@]2(c3cc(C#CCCO)ccc31)[C@H](C(=O)N1CCN(c3ncccn3)CC1)[C@H]1C(=O)O[C@H](c3ccccc3)[C@H](c3ccccc3)N1[C@@H]2c1ccc(O)cc1 | 0.15 | -1.79 (inactive) | -0.798 (inactive) | 0.484 (inactive) | 0.268 (inactive) | -0.269 | -0.291 | -0.144 | 0.522 | 1.11 | 1.35 (inactive) | -0.36 | 1.78 (inactive) | 0.133 (inactive) | 1.21 (inactive) | 0.684 (inactive) | 0.188 | 1.69 (inactive) | 1.21 (inactive) | 1.29
C=C(COC)/C(=C/C[C@H](OC(=O)c1ccncc1)c1ccc(OCCO)cc1)c1cc(C(=O)OC)ccc1OC | 0.457 | -3.86 (inactive) | -0.999 (inactive) | 5.8 (inactive) | 0.946 (inactive) | 0.616 | -0.0087 | 0.229 | 0.132 | 1.94 | 1.79 (inactive) | 0.0999 | 21.4 (active) | 2.24 (inactive) | 2.31 (inactive) | -1.02 (inactive) | 0.876 | -3.16 (inactive) | -1.49 (inactive) | -2.53
CCOC(=O)C1=CC[C@@H](c2ccccc2Cl)N(S(=O)(=O)c2ccc(C)cc2)[C@H]1c1cccc(OC)c1 | 0.142 | -1.84 (inactive) | 1.15 (inactive) | 0.425 (inactive) | 0.173 (inactive) | 0.333 | -0.0695 | 0.368 | 0.0635 | -0.476 | -1.44 (inactive) | 0.0082 | 1.23 (inactive) | 1.16 (inactive) | 0.106 (inactive) | 0.362 (inactive) | -0.401 | 0.78 (inactive) | 0.238 (inactive) | 0.113
C=CCOC(=O)[C@H]1[C@@H]2C(=O)O[C@@H](c3ccccc3)[C@@H](c3ccccc3)N2[C@@H](c2ccc(OCCOC(=O)[C@@H]3C[C@@H]4C(=O)N[C@@H](Cc5ccccc5)C(=O)N4[C@@H]3c3ccc(O)cc3)cc2)[C@]12C(=O)Nc1ccccc12 | 0.5 | 0.247 (inactive) | -0.661 (inactive) | 0.679 (inactive) | -0.158 (inactive) | 0.537 | -0.0762 | 0.83 | 0.8 | 1.03 | -0.126 (inactive) | -0.0235 | 2.33 (inactive) | 0.776 (inactive) | 1.28 (inactive) | 0.914 (inactive) | 0.896 | 1.48 (inactive) | 1.14 (inactive) | 2.13
CCCCC=C[C@@H](NC(=O)c1ccc(C(F)(F)F)cc1)c1ccccc1 | -0.467 | -0.954 (inactive) | 1.03 (inactive) | 0.19 (inactive) | 1.47 (inactive) | -0.683 | -0.105 | -0.652 | -0.951 | -0.845 | -1.96 (inactive) | -0.112 | 5.47 (inactive) | 0.895 (inactive) | -0.427 (inactive) | 0.373 (inactive) | -0.0311 | -1.51 (inactive) | -1.37 (inactive) | 1.1
C=CC[C@@]1(C(=O)O)N=C(c2ccc(OCCCO)cc2)O[C@@H]1c1ccccc1CN=[N+]=[N-] | 0.229 | -1.9 (inactive) | -1.6 (inactive) | -0.183 (inactive) | -1.13 (inactive) | 1.93 | -0.0736 | -0.0975 | 0.884 | 0.582 | 0.578 (inactive) | -0.335 | 25.8 (active) | 16.5 (active) | 1.15 (inactive) | 1.71 (inactive) | 0.842 | -0.235 (inactive) | 1.24 (inactive) | 0.186
O=C1O[C@@H](c2ccccc2)[C@@H](c2ccccc2)N2[C@@H](c3ccc(O)cc3)[C@]3(C(=O)Nc4ccc(C#CC5=CCCCC5)cc43)[C@@H](C(=O)N3CCCCCCC3)[C@H]12 | 0.0888 | -4.91 (inactive) | -0.815 (inactive) | 0.155 (inactive) | -0.782 (inactive) | 1.1 | 1.04 | 1.12 | 0.772 | 1.95 | 1.3 (inactive) | 2.57 | -0.781 (inactive) | -1.2 (inactive) | -0.993 (inactive) | -2.4 (inactive) | 2.98 | 0.682 (inactive) | 0.597 (inactive) | 1.56
COc1ccc(NC(=O)O[C@H]2[C@H](OC(=O)Nc3ccc4c(c3)OCO4)[C@H](OC(=O)Nc3ccc4c(c3)OCO4)[C@@H](OC)O[C@@H]2CO)cc1 | 0.0873 | -2.42 (inactive) | 0.883 (inactive) | 0.456 (inactive) | -0.92 (inactive) | -0.0821 | -0.0131 | 0.207 | 1.91 | 0.725 | -0.723 (inactive) | 0.114 | 13.7 (active) | 1.26 (inactive) | 0.99 (inactive) | 0.597 (inactive) | -0.0897 | -1.54 (inactive) | -0.399 (inactive) | -1.64
